Records with an inconclusive call do not appear. The source made the active and inactive calls. How the source made its calls: active means hit-call score of the fitted dose curve at least 0.9, where 1 is the maximum; inconclusive means response in the unintended direction; inactive means score below 0.9.

Broadly, the AC50 is the concentration giving half of the maximal activity seen.

The target of the assay is Estrogen receptor (Homo sapiens) (UniProt P03372). Kind of assay: OT_ER_ERaERa_0480: Odyssey Thera (OT) 8-hour HEK293T Protein-Complementation Assay for Estrogen Receptor-alpha/-alpha Homodimer (AID 2283351).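 Further: rise in fluorescence from reassembled reporter fragments on ERα LBD homodimer in nucleus or whole cell.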 In short, it runs like this: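 HEK293T cells stably expressing the human ERα ligand-binding domain (aa 310-547) as a homodimer PCA were dosed with compound for 8 h. Gain of fluorescence intensity versus DMSO vehicle was read by laser scanning cytometry.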
Chain of Estrogen receptor (Homo sapiens) (P03372 whole entry, looked up, the tested form may be a part): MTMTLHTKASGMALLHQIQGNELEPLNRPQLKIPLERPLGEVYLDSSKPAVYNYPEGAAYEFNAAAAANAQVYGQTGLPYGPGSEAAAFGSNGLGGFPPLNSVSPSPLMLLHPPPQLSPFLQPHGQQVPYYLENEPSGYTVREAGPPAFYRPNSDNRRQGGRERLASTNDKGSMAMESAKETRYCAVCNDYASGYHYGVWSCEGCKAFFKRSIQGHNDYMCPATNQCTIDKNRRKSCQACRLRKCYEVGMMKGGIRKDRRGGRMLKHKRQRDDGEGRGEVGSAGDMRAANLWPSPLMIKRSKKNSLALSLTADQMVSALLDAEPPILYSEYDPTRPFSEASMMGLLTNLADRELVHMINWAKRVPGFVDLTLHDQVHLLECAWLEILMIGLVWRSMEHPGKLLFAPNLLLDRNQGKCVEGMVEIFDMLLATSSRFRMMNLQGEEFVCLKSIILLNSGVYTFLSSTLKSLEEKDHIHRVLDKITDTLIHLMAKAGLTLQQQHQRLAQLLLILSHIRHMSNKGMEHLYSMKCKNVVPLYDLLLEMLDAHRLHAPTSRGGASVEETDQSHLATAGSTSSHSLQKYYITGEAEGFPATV
Turning to `C[N+](C)(C)CC1CO1` (stereo unspecified), the molecule was classed as inactive.
The same measure, in the same setting: the entry for `CO[C@@H]1[C@H](OC(=O)NC(=O)CCl)CC[C@]2(CO2)[C@H]1[C@@]1(C)O[C@@H]1CC=C(C)C` is “inactive”; for `Nc1ccc(N=Nc2ccccc2)cc1` it is “inactive”.
On the same count and under the same terms, the entry for `ClC1=C(Cl)[C@]2(Cl)[C@H]3[C@H]([C@@H]4C=C[C@H]3C4)[C@@]1(Cl)C2(Cl)Cl` is “inactive”.
`CC(C)COC(=O)c1ccccc1C(=O)OCC(C)C`: the AC50 is 31.4 µM (active).
Regarding `O=C(Oc1ccc(Br)cc1)N1CCN2CCC1CC2`, the molecule was called inactive.
In the case of `[Cl-].[Cl-].[Hg+2]`, the outcome was inactive.
Still for that read-out and setting: the result for `ClC1=C(Cl)C2(Cl)C3C(Cl)C=CC3C1(Cl)C2(Cl)Cl` (stereo unspecified) reads “inactive”; that for `Cn1cc(-c2ccccc2)c(=O)c(-c2cccc(C(F)(F)F)c2)c1`, “inactive”.
On the same count and under the same terms, the entry for `O=C(Nc1ccccc1)c1ccccc1I` is “inactive”; for `Clc1ccc(C(c2ccc(Cl)cc2)C(Cl)Cl)cc1` it is “inactive”; for `Cc1ccc([N+](=O)[O-])cc1` it is “inactive”.
Consider `CCOc1cccc(C2(N3CCN(c4ccccc4)CC3)CCC(C)CC2)c1` (stereo unspecified), for which the result was inactive.
The same measure, in the same setting: the entry for `CNC(=O)Oc1cccc2c1OC(C)(C)C2` is “inactive”.
With `Brc1ccc(Oc2ccccc2)cc1`, the result was inactive.
Still for that read-out and setting: the entry for `OCCOCCO` is “inactive”.
Turning to `COc1cc(C=O)cc2c1[C@H](COC(N)=O)[C@]1(OC(C)=O)ON2C[C@H]2[C@@H]1N2C(C)=O`, the molecule was called inactive.
On the same count and under the same terms, the result for `N#CC(Br)Br` reads “inactive”.
The same measure, in the same setting: the result for `OCCCBr` reads “inactive”; that for `O=[N+]([O-])C(Br)(CO)CO`, “inactive”; that for `[O-][Cl+]O`, “inactive”.
`CCCCCCCCCCCCCN1CC(C)OC(C)C1` (stereo unspecified): the outcome was inactive.
On the same count and under the same terms, the entry for `CCC12COCN1COC2` is “inactive”; for `CCC[CH2][Sn]([Cl])([CH2]CCC)[CH2]CCC` it is “inactive”.
Turning to `CCCCCOC(=O)c1ccccc1C(=O)OCCCCC`, the AC50 was 56.2 µM (active).
For the molecule `CCCCCCCCn1sccc1=O`, the call was inactive.

Source of the values: PubChem BioAssay (EPA / NIEHS).
